Shown is part of a subset that was picked to be rich in hits.
PD-1 reverse act: reversal of PD-1 mediated T-cell inhibition; primary human CD4 T cells, PD-L1 beads, CellTiter-Glo 96 h; activation, % (no concentration beside the values); 29,000 tested, under 10 active; call rule not given here
NOMO-1 viab: STK33 inhibitor candidate reducing NOMO-1 cell viability. NOMO-1 AML viability, CellTiter-Glo luminescence, 72 h. inhibition, % (concentration not given with the values). 37,000 compounds, 7.5% hits; in the data active means inhibition above about 80%; inconclusive means no clear call, values can overlap the other calls
STK33 inh: human STK33 kinase inhibition | inhibition, % at 12.5 µM | 27,000 compounds, 0.44% hits | ADP-Glo luminescence, MBP substrate | AID 2322; in the data active means inhibition above about 20%; inconclusive means no clear call, values can overlap the other calls
Target sequence (Q9BYT3 whole entry, looked up): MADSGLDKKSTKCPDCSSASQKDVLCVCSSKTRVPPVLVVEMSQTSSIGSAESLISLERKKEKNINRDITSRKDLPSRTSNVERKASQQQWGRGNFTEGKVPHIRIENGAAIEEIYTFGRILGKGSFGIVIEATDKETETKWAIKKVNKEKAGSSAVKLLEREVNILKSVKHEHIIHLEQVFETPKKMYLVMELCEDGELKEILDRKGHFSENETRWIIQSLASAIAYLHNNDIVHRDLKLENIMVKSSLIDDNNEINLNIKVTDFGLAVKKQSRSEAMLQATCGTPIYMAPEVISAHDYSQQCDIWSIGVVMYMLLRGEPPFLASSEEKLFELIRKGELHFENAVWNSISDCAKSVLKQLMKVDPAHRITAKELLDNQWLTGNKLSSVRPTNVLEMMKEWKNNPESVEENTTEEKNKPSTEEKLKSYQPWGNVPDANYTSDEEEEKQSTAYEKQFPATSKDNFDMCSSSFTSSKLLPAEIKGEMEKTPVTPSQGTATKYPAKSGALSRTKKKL
Hits are given with their value; 0 = inactive; ? = inconclusive; - = no result given.

SMILES	PD-1 reverse act	NOMO-1 viab	STK33 inh
CCOC(=O)C1CCN(C(=O)N2c3ccccc3Sc3ccccc32)CC1	0	0	-
C[C@@H]1CN([C@H](C)CO)C(=O)c2cccc(NC(=O)c3ccc(-c4nccs4)cc3)c2O[C@H]1CN(C)Cc1ccc(Cl)c(Cl)c1	0	105.9	-
O=[N+]([O-])c1ccc2nc(CSc3nc4ccccc4[nH]3)[nH]c2c1	-	0	0
COc1ccc(S(=O)(=O)Nc2ccc3c(c2)C(=O)N([C@H](C)CO)C[C@H](C)[C@@H](CN(C)Cc2ccccc2)O3)cc1	0	0	-
C[C@H](CO)N1C[C@H](C)[C@H](CN(C)Cc2ccc(Oc3ccccc3)cc2)Oc2ccc(NS(=O)(=O)c3ccc(F)cc3)cc2CC1=O	0	126.2	0
C[C@H]1CN([C@@H](C)CO)C(=O)c2cccc(NC(=O)C3CCCCC3)c2O[C@@H]1CN(C)Cc1ccc(C(F)(F)F)cc1	0	91.0	-
C[C@H]1CN([C@@H](C)CO)C(=O)c2cc(NC(=O)Cc3ccccc3)ccc2O[C@H]1CN(C)Cc1ccccc1	0	0	0
O=C(ON1C(=O)c2ccccc2C1=O)C1CCCCC1	0	125.9	-
C[C@H]1CN([C@@H](C)CO)C(=O)c2cc(NC(=O)Nc3ccc(C(F)(F)F)cc3)ccc2O[C@@H]1CN(C)C(=O)NC1CCCCC1	0	0	0
O=C(CC1(O)C(=O)N(CCc2ccccc2)c2ccc(Br)cc21)c1ccncc1 (stereo not given)	-	114	0
COC(=O)c1ccccc1NC(=O)Cn1c(C(F)(F)F)nc2ccccc21	0	0	0
C[C@H]1CN([C@@H](C)CO)C(=O)Cc2cc(NC(=O)Nc3cccc4ccccc34)ccc2O[C@H]1CN(C)Cc1ccc(C(=O)Nc2ccccc2N)cc1	0	105	-
C[C@H]1CN([C@@H](C)CO)C(=O)c2cc(NS(=O)(=O)c3ccc(F)cc3)ccc2O[C@@H]1CN(C)Cc1ccc(Cl)c(Cl)c1	0	110	-
Cc1cc(Cl)ccc1OC(C)C(=O)Nc1cccc(C(=O)O)c1 (stereo not given)	0	0	0
NC(=O)CN1C(=O)C(O)(CC(=O)c2ccncc2)c2ccccc21 (stereo not given)	0	0	0
COc1ccc(-n2c(CSc3nnc(-c4ccc(OC)c(OC)c4)n3-c3ccccc3)n[nH]c2=S)cc1	0	0	0
COc1ccc(N2Cc3ccccc3C3(CCOCC3)C2=N)cc1	0	0	0
Cc1ccc(Nc2ccc3noc4c3c2C(=O)c2ccccc2-4)cc1	0	127	-
C/C=C1/[C@H](O[C@@H]2O[C@H](CO)[C@@H](O)[C@H](O)[C@H]2O)OC=C(C(=O)OC)[C@H]1CC(=O)OCCc1ccc(O)cc1	0	0	0
C[C@H]1CN([C@@H](C)CO)C(=O)c2cccc(NC(=O)C3CCCCC3)c2O[C@H]1CN(C)CC1CCCCC1	0	0	-
CCCc1cc(=O)[nH]c(SCC(=O)Nc2cccc(F)c2)n1	0	0	0
COc1ccc(CN(C)C[C@H]2Oc3c(NC(=O)Nc4ccc(OC)cc4)cccc3C(=O)N([C@H](C)CO)C[C@@H]2C)cc1	0	0	-
C[C@@H]1CN([C@H](C)CO)C(=O)c2cccc(NC(=O)C3CC3)c2O[C@@H]1CN(C)Cc1ccc2c(c1)OCO2	0	0	-
C[C@H]1CN([C@@H](C)CO)C(=O)Cc2cc(NS(=O)(=O)c3ccccc3)ccc2O[C@@H]1CN(C)Cc1ccc(Cl)c(Cl)c1	-	122.4	-
C[C@@H]1CC(=O)C2=C(C1)C[C@@H](O)[C@@]1(O)C2C(=O)c2cccc(O)c2[C@@H]1O (stereo not given in full)	0	0	0
SMILES	PD-1 reverse act	NOMO-1 viab	STK33 inh
CC12CCC(c3c1nn(-c1ccccc1)c3C(F)(F)F)C2(C)C (stereo not given)	0	123	-
C[C@H]1CN([C@@H](C)CO)C(=O)c2cc(NS(=O)(=O)c3ccccc3)ccc2O[C@@H]1CN(C)Cc1ccc(Cl)c(Cl)c1	0	0	0
CCN1C(=O)C(O)(CC(=O)c2ccco2)c2cc(Br)ccc21 (stereo not given)	0	122	0
COc1ccc(S(=O)(=O)Nc2ccc3c(c2)C(=O)N([C@@H](C)CO)C[C@H](C)[C@H](CN(C)Cc2ccc(C(=O)Nc4ccccc4N)cc2)O3)cc1	0	109	-
C[C@@H]1CN([C@H](C)CO)C(=O)Cc2cc(NC(=O)NC3CCCCC3)ccc2O[C@@H]1CN(C)Cc1ccc(C(F)(F)F)cc1	0	109	0
COc1ccc(OC)c(S(=O)(=O)N2CCC(C(=O)Nc3cccc(F)c3)CC2)c1	-	0	0
CCC(C)C(O)C(C)(O)/C=C/C1=CC2=C(Cl)C(=O)C(C)(O)C(OC(C)=O)C2CO1 (stereo not given)	0	120	0
C[C@@H]1CN([C@H](C)CO)C(=O)Cc2cc(NC(=O)Nc3ccc(F)cc3)ccc2O[C@@H]1CN(C)Cc1ccc(C(F)(F)F)cc1	0	?	0
CS(=O)c1sc(C(=O)OCc2ccccc2)c2c1C(=O)CC(C)(C)C2 (stereo not given)	0	116	-
CN(C)CCNC(=O)c1cc(-c2cccnc2)nc2c(Cl)cccc12	-	0	0
CC1(C)CC[C@]2(C(=O)O)CC[C@]3(C)C(=CCC4[C@@]5(C)CC[C@H](O[C@@H]6O[C@H](CO)[C@@H](O)[C@H](O)[C@H]6O)C(C)(C)C5CC[C@]43C)[C@@H]2C1 (stereo not given in full)	0	120	0
CC(C)=CCc1c2c(c3occ(-c4ccc(O)cc4)c(=O)c3c1O)C=CC(C)(C)O2	-	107	0
C[C@@H]1CN([C@@H](C)CO)C(=O)Cc2cc(NC(=O)CCC(F)(F)F)ccc2O[C@@H]1CN(C)S(=O)(=O)c1ccccc1	0	0	0
Cc1cccc(NC(=O)c2ccccc2NC(=O)COc2ccccc2Cl)c1C	0	0	0
Cc1ccc(-c2nnc(SCC(=O)c3ccccc3)n2-c2ccccc2)cc1Cl	0	0	0
CSc1cccc(N2C(=O)C3CC=C(C)CC3C2=O)c1 (stereo not given)	0	0	-
COc1ccc(OC)c(NC(=O)c2ccc(C)c(S(=O)(=O)Nc3ccc(C)cc3)c2)c1	0	103	0
Cc1cc(=O)oc2cc(OC(C)C(=O)NCC3CCCO3)ccc12 (stereo not given)	0	0	0
CCOC(=O)c1c(N(C)C)ccc(C2C=CNC(=O)N2)c1C (stereo not given)	0	0	-
C[C@@H]1CN([C@@H](C)CO)C(=O)Cc2cc(NS(=O)(=O)c3ccc(Cl)cc3)ccc2O[C@@H]1CN(C)Cc1ccccc1	0	?	0

Source: PubChem
